PubChem BioAssay (NCATS)
Records with an inconclusive call do not appear. Unless noted, calls follow the shape of the dose curve; as a rule, active = well fitted curve in either direction with a large enough effect (not every such curve was filed as active); inconclusive = small, poorly fitted or top-dose-only effect, or another doubt; inactive = flat fitted curve, though single readings scatter.

Experiments:
[1] = AP1 Signaling Pathway (AID 357); details: ME-180 AP-1-bla reporter, EGF-induced, beta-lactamase ratio, 5 h; at 17.2 µM (top of the series) unless noted;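 also: ME-180 reporter cells stimulated with EGF at its EC50 level; % is scaled to controls: 0 for no effect and ±100 for the full control effect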
Procedure, shortened: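 In this screen, ME-180 cells in Opti-MEM with 0.5% dialyzed FBS received EC50 EGF and compound titrations for 5 h. AP-1 reporter beta-lactamase was detected via CCF4 ratio, giving AC50 for positive and negative modulators.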

[2] = NFAT Signaling Pathway (AID 444); details: Jurkat NFAT-bla M1, carbachol, beta-lactamase ratio, 5 h; at 17.2 µM (top of the series) unless noted;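 also: carbachol stimulus at about its EC50 of 1 µM final; % is scaled to controls: 0 for no effect and ±100 for the full control effect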
Procedure, shortened: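 Read-out: CCF4 FRET ratio (460 nm/530 nm) after 1 h RT dye loading, used for %activity and AC50 from titration series. Cells: Jurkat NFAT-β-lactamase/M1 line, treated with compound plus 1 uM carbachol for 5 h, 37 °C.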

[3] = Stat Signaling Pathway (AID 446); details: ME-180 SIE beta-lactamase reporter, IL-6 stimulated, 5 h; at 17.2 µM (top of the series) unless noted;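 also: ME-180 cervical cancer cells given 40 pM IL-6 alongside compound; SIE-controlled beta-lactamase reporter measured as 460/530 nm FRET emission ratio; % is scaled to controls: 0 for no effect and ±100 for the full control effect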
Procedure, shortened: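 Reporter line: ME-180 cervical carcinoma, SIE-beta-lactamase. Treatment: compound with 40 pM IL-6, 5 hrs, 37 C, in low-serum OPTI-MEM with 10 mM HEPES pH 7.3. Detection: 460/530 nm fluorescence.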

[4] = molecular target: Glucocorticoid receptor (Homo sapiens) (UniProt P04150); assay: GR-GFP Redistribution (AID 450;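 active = compounds whose dose series gives a full or clear partial fitted curve of increased nuclear translocation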; also: potency is read from the fitted curve at half-maximal effect)
Glucocorticoid receptor (Homo sapiens), sequence (P04150 whole entry, looked up): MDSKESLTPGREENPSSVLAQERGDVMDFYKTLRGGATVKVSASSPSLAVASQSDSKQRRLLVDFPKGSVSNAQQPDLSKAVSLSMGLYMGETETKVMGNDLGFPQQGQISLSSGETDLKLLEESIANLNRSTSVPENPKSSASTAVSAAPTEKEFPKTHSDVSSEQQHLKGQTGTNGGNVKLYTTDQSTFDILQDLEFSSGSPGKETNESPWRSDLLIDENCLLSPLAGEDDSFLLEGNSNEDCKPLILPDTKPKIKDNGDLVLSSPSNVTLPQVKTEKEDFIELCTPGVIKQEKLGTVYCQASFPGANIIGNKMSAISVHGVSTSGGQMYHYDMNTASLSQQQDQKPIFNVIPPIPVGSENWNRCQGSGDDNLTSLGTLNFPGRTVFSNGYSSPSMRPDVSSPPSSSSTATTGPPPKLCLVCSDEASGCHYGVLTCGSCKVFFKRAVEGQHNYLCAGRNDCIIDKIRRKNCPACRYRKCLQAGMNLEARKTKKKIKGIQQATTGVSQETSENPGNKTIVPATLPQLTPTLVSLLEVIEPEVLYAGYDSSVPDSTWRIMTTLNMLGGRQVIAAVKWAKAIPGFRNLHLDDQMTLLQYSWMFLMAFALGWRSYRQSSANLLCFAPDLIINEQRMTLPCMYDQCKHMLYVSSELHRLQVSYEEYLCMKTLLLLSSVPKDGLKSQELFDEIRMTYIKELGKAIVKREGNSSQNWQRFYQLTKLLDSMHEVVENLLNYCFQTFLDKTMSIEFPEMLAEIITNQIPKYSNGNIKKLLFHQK

O=C(Oc1ccccc1)c1c(Cl)cccc1P(=O)(O)O
inactive: activity change, negative = inhibition [1] 7.32% | activity change, negative = inhibition [2] 2.02% | activity, negative = inhibition [3] 5.05% | Potency [4] > 20.6 µM

COc1ccc(OC)c(C2C(C#N)=C(N)Oc3cc(C)n(Cc4ccccn4)c(=O)c32)c1 (centres undefined)
inactive: activity change, negative = inhibition [1] 1.88% | activity change, negative = inhibition [2] -20.4% | activity, negative = inhibition [3] -2.84% | Potency [4] > 20.6 µM

Cc1cc(=O)oc(C)c1C(=O)NCC1CCCO1 (centres undefined)
inactive: activity change, negative = inhibition [1] 2.9% | activity change, negative = inhibition [2] -0.802% | activity, negative = inhibition [3] 1.38% | Potency [4] > 20.6 µM

Cc1nn(C)cc1CNC(=O)c1ccc(Br)o1
inactive: activity change, negative = inhibition [1] 5.3% | activity change, negative = inhibition [2] -0.512% | activity, negative = inhibition [3] 6.82% | Potency [4] > 20.6 µM

COc1ccc(OC)c(C2/C(=C(\O)c3ccc4c(c3)OCCO4)C(=O)C(=O)N2CCCN(C)C)c1 (centres undefined)
inactive: activity change, negative = inhibition [1] 4.27% | activity change, negative = inhibition [2] 12.2% | activity, negative = inhibition [3] -7.15% | Potency [4] > 20.6 µM

CSC(=Nc1ccccc1)C1=C(O)COC1=O
inactive: activity change, negative = inhibition [1] 3.1% | activity change, negative = inhibition [2] 4.52% | activity, negative = inhibition [3] -5.43% | Potency [4] > 20.6 µM

Cc1cc(=O)n(CCC(=O)O)c2ccccc12
inactive: activity change, negative = inhibition [1] 4.89% | activity change, negative = inhibition [2] 1.73% | activity, negative = inhibition [3] 3.32% | Potency [4] > 20.6 µM

O=C(OCC#CCSc1nnc(-c2ccccc2)o1)c1cccs1
inactive: activity change, negative = inhibition [1] -3.3% | activity change, negative = inhibition [2] -29.9% | activity, negative = inhibition [3] -1.99% | Potency [4] > 20.6 µM

c1ccc(-c2nnc(OCCN3CCOCC3)c3ccccc23)cc1
inactive: activity change, negative = inhibition [1] -8.82% | activity change, negative = inhibition [2] 5.5% | activity, negative = inhibition [3] 5.26% | Potency [4] > 20.6 µM

CCOc1nnnc2c1sc1nc(N3CCOCC3)c3c(c12)CC(C)(C)OC3
inactive: activity change, negative = inhibition [1] -7.69% | activity change, negative = inhibition [2] -17.4% | activity, negative = inhibition [3] -9.58% | Potency [4] > 20.6 µM

COC(=O)c1ccc(Cn2nnc3c(sc4nc(N5CCOCC5)c5c(c43)CCCC5)c2=O)o1
inactive: activity change, negative = inhibition [1] 0.759% | activity change, negative = inhibition [2] -21.1% | activity, negative = inhibition [3] -4.56% | Potency [4] > 20.6 µM

COc1cc(C)nc(Oc2ccc(=O)[nH]n2)n1
inactive: activity change, negative = inhibition [1] 16.4% | activity change, negative = inhibition [2] -26.6% | activity, negative = inhibition [3] 13.6% | Potency [4] > 20.6 µM

CCOc1ccc(-n2c(SCc3ccc(C#N)cc3)nnc2-c2cccnc2)cc1
inactive: activity change, negative = inhibition [1] -13.8% | activity change, negative = inhibition [2] 6.12% | activity, negative = inhibition [3] -13.6% | Potency [4] > 20.6 µM

CCOC(=O)CSc1nc(-c2ccncc2)ccc1C#N
inactive: activity change, negative = inhibition [1] -1.16% | activity change, negative = inhibition [2] -7.89% | activity, negative = inhibition [3] 3.41% | Potency [4] > 20.6 µM

Cc1cc(N2CCN(C3CCCC3)CC2)n2c(nc3ccccc32)c1C#N
inactive: activity change, negative = inhibition [1] 17.3% | activity change, negative = inhibition [2] 19.5% | activity, negative = inhibition [3] 28.2% | Potency [4] > 20.6 µM

c1csc(-c2nn3c(C4CCCCC4)nnc3s2)c1
inactive: activity change, negative = inhibition [1] -6.89% | activity change, negative = inhibition [2] -19.6% | activity, negative = inhibition [3] 20.7% | Potency [4] > 20.6 µM

CC1(c2ccco2)NC(=O)NC1=O (centres undefined)
inactive: activity change, negative = inhibition [1] 5.26% | activity change, negative = inhibition [2] 1.83% | activity, negative = inhibition [3] 5.48% | Potency [4] > 20.6 µM

Fc1ccccc1/C=N/n1cnnc1
inactive: activity change, negative = inhibition [1] 3.64% | activity change, negative = inhibition [2] 1.1% | activity, negative = inhibition [3] 2.69% | Potency [4] > 20.6 µM

O=C(c1cccc(Cl)c1)N1CCN(C(=O)c2ccccc2F)CC1
inactive: activity change, negative = inhibition [1] -14.3% | activity change, negative = inhibition [2] 0.199% | activity, negative = inhibition [3] -11.1% | Potency [4] > 20.6 µM

CCOc1ccc(CCNC(=O)C(O)c2ccccc2)cc1 (centres undefined)
inactive: activity change, negative = inhibition [1] 13% | activity change, negative = inhibition [2] 4.66% | activity, negative = inhibition [3] 18.6% | Potency [4] > 20.6 µM

C(=N\n1cnnc1)/c1cccnc1
inactive: activity change, negative = inhibition [1] -4.05% | activity change, negative = inhibition [2] -13.4% | activity, negative = inhibition [3] 12.5% | Potency [4] > 20.6 µM

Cc1ccc(-c2nn(C)c(=O)c3ccccc23)cc1CN1CCOCC1
inactive: activity change, negative = inhibition [1] 16.4% | activity change, negative = inhibition [2] -19.8% | activity, negative = inhibition [3] -0.983% | Potency [4] > 20.6 µM

CCN(CC)CCN1C(=O)C(O)=C(C(C)=O)C1c1ccc(OC)c(OC)c1 (centres undefined)
inactive: activity change, negative = inhibition [1] 1.74% | activity change, negative = inhibition [2] 3.09% | activity, negative = inhibition [3] -2.04% | Potency [4] > 20.6 µM

Cc1cc(=O)oc(C)c1C(=O)N[C@@H]1CCCCNC1=O
inactive: activity change, negative = inhibition [1] 9.85% | activity change, negative = inhibition [2] 9.68% | activity, negative = inhibition [3] 9.42% | Potency [4] > 20.6 µM

CN(C)c1nc2n(c(=O)n1)C(C#N)CS2 (centres undefined)
inactive: activity change, negative = inhibition [1] -5.05% | activity change, negative = inhibition [2] 3.5% | activity, negative = inhibition [3] 5.84% | Potency [4] > 20.6 µM

Nc1[nH]nc2nc(NCc3ccccc3)c3c(c12)CCN(Cc1ccccc1)C3
inactive: activity change, negative = inhibition [1] -11.4% | activity change, negative = inhibition [2] 0.244% | activity, negative = inhibition [3] 6.86% | Potency [4] > 20.6 µM
